Structures can show the parent of a compound that is named as a salt.
Legend:
Details in all cases: 20 µM
[1] = tested on: Haemophilus parainfluenzae; assay: growth AUC normalised to DMSO control (fraction of control); higher = less growth inhibition, active = hit call of the paper
In short: (§1)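 After two anaerobic passages, pathogens were added at a starting OD578 of 0.01 to pre-reduced mGAM plates holding compound at 20 μM with 1% DMSO; hemin and NAD were supplemented for Haemophilus parainfluenzae. Sealed with breathable membranes, plates were read at OD578 hourly for 24 h, in three biological replicates. The trapezoidal rule, applied up to the exponential-to-stationary transition, gave the growth-curve AUC, which was normalised to DMSO controls on the same plate.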

[2] = tested on: Salmonella enterica typhimurium; assay: as above
In short: as §1

Shigella flexneri = assay: as above
In short: as §1

Vibrio cholerae = assay: as above
In short: as §1

[3] = tested on: Yersinia pseudotuberculosis; assay: as above
In short: as §1

P. vulgatus RND KO = assay: growth AUC normalised to DMSO control (median) (fraction of control); higher = less growth inhibition, active = hit call of the paper
In short: (§2)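 After two overnight anaerobic passages, strains were inoculated at OD578 0.01 into mGAM in 96-well plates containing approved-drug library compounds at 20 μM and 1% DMSO. Growth was followed by reading OD578 hourly for 24 h within an anaerobic incubator. Area under the curve, taken by the trapezoidal rule up to the start of stationary phase, was normalised to same-plate vehicle wells, and the median of three biological replicates is listed.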

P. vulgatus WT = assay: as above
In short: as §2

[4] = tested on: S. enterica typhimurium WT; assay: as above
In short: as §2

[5] = tested on: S. enterica typhimurium tolC KO; assay: as above
In short: as §2

Measured: growth AUC normalised to DMSO control
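Wherever growth AUC normalised to DMSO control (median) is given: active when median AUC fell below 0.1.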

C[C@]12CC[C@H](O)C[C@H]1CC[C@@H]1[C@@H]2C[C@@H](O)[C@]2(C)[C@@H](C3=CC(=O)OC3)CC[C@]12O [Digoxigenin]
inactive: [1] 1.01 | [2] 1.03 | Shigella flexneri 0.999 | Vibrio cholerae 1.03 | [3] 0.998 | P. vulgatus RND KO 0.998 | P. vulgatus WT 1.04 | [4] 1.01 | [5] 1

CC(=O)[C@H]1CC[C@H]2[C@@H]3CC[C@H]4C[C@H](O)CC[C@]4(C)[C@H]3C(=O)C[C@]12C [Alfaxalone]
inactive: [1] 1 | [2] 0.999 | Shigella flexneri 0.973 | Vibrio cholerae 0.964 | [3] 1.01 | P. vulgatus RND KO 0.996 | P. vulgatus WT 0.996 | [4] 1 | [5] 0.911

C[C@@H]1C[C@@H]([C@H](O)CC2CC(=O)NC(=O)C2)C(=O)[C@@H](C)C1 [Cycloheximide]
inactive: [1] 1.03 | [2] 1 | Shigella flexneri 1.04 | Vibrio cholerae 1.01 | [3] 0.999 | P. vulgatus RND KO 1.01 | P. vulgatus WT 1.01 | [4] 0.999 | [5] 0.999

C[C@@H]1CC[C@H]2[C@@H](C)C(=O)O[C@@H]3O[C@@]4(C)CC[C@@H]1[C@]32OO4 [Artemisinin]
inactive: [1] 0.986 | [2] 0.988 | Shigella flexneri 1.01 | Vibrio cholerae 0.987 | [3] 0.957 | P. vulgatus RND KO 1.02 | P. vulgatus WT 1.04 | [4] 0.996 | [5] 0.998

CCC(=O)O[C@H]1CC[C@H]2[C@@H]3CCC4=CC(=O)CC[C@]4(C)[C@H]3CC[C@]12C [Testosterone propionate]
inactive: [1] 1.06 | [2] 1.02 | Shigella flexneri 1.03 | Vibrio cholerae 1.04 | [3] 0.989 | P. vulgatus RND KO 1 | P. vulgatus WT 1.01 | [4] 1.02 | [5] 0.911

CC(=O)O[C@H]1C[C@H](O[C@H]2[C@@H](O)C[C@H](O[C@H]3[C@@H](O)C[C@H](O[C@H]4CC[C@@]5(C)[C@H](CC[C@@H]6[C@@H]5C[C@@H](O)[C@]5(C)[C@@H](C7=CC(=O)OC7)CC[C@]65O)C4)O[C@@H]3C)O[C@@H]2C)O[C@H](C)[C@H]1O[C@@H]1O[C@H](CO)[C@@H](O)[C@H](O)[C@H]1O [Lanatoside C]
inactive: [1] 1.04 | [2] 1.01 | Shigella flexneri 1.01 | Vibrio cholerae 1.02 | [3] 0.984 | P. vulgatus RND KO 1.01 | P. vulgatus WT 1.06 | [4] 1.01 | [5] 0.997

CCC1(c2cccc(O)c2)CCCCN(C)C1 (stereo not drawn) [Meptazinol hydrochloride]
inactive: [1] 0.961 | [2] 0.983 | Shigella flexneri 0.948 | Vibrio cholerae 0.974 | [3] 0.994 | P. vulgatus RND KO 0.993 | P. vulgatus WT 0.982 | [4] 0.998 | [5] 1

CCn1cc(C(=O)O)c(=O)c2cc3c(cc21)OCO3 [Oxolinic acid]
active: [1] 0.0639 | [2] 0.0132 | Shigella flexneri 0.0542 | Vibrio cholerae 0.0353 | [3] 0.0367 | [4] 0.0291 | [5] 0.0105
inactive: P. vulgatus RND KO 0.951 | P. vulgatus WT 0.922

CCCC(C)(COC(N)=O)COC(=O)NC(C)C (stereo not drawn) [Carisoprodol]
inactive: [1] 0.843 | [2] 1 | Shigella flexneri 0.977 | Vibrio cholerae 0.948 | [3] 1 | P. vulgatus RND KO 1 | P. vulgatus WT 1.02 | [4] 1 | [5] 0.979

C[C@H](N)[C@H](O)c1ccc(O)c(O)c1 [Levonordefrin]
inactive: [1] 1.04 | [2] 1.01 | Shigella flexneri 1 | Vibrio cholerae 1 | [3] 1.03 | P. vulgatus RND KO 1.01 | P. vulgatus WT 1.03 | [4] 0.99 | [5] 1

C[C@]12CCC(=O)C=C1C=C[C@@H]1[C@@H]2CC[C@@]2(C)[C@H]1CC[C@@]2(O)CCC(=O)O [Canrenoic acid potassium salt]
inactive: [1] 0.979 | [2] 0.993 | Shigella flexneri 0.97 | Vibrio cholerae 1.02 | [3] 0.983 | P. vulgatus RND KO 1.01 | P. vulgatus WT 0.996 | [4] 1.01 | [5] 1

CCCC(C)C1(CC)C(=O)NC(=O)NC1=O (stereo not drawn) [Pentobarbital]
inactive: [1] 1.02 | [2] 1.01 | Shigella flexneri 1.05 | Vibrio cholerae 0.999 | [3] 0.986 | P. vulgatus RND KO 1.05 | P. vulgatus WT 1.06 | [4] 1.01 | [5] 0.999
